PubChem BioAssay AID1159580 (chemical genetic matrix, 2015)
Where “and” joins values, the source holds several entries; their conditions need not be identical. Identical values can stand only once. Out of some 5,500 compounds screened, about 2,000 (36%) were called active. Roughly 18% stayed inconclusive and do not appear here. Rule as the data show it: active = normalized growth mostly below about 0.91 (no sharp cut-off); inconclusive = no clear call, values can overlap the other calls; inactive = mostly above about 0.92. The list shows a part of the results.

Test: chemical genetic growth profiling, strain panel (AID 1159580);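 also: tested at 20 µM; growth read once vehicle control cultures reached saturation at 30 °C; 1 = growth at the plate median or of vehicle wells; lower values mean less growth of the strain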
Settings: S. cerevisiae deletion strains, growth OD

Measured: normalized growth

N#C/C(=C\c1cccc(O)c1)C(=O)O
inactive: locus YAL013W, strain DEP1, hits give low values 0.996 | locus YAL021C, strain ccr4, hits give low values 0.978 | locus YAL026C, strain drs2, hits give low values 0.985 | locus YAL030W, strain snc1, hits give low values 0.977 | locus YBL061C, strain skt5, hits give low values 0.976 | locus YBR009C, strain hhf1, hits give low values 1.03 | locus YBR021W, strain FUR4, hits give low values 1.02 | locus YBR023C, strain chs3, hits give low values 0.979 | locus YBR171W, strain sec66, hits give low values 0.995 | locus YBR229C, strain ROT2, hits give low values 0.961 | locus YBR231C, strain swc5, hits give low values 1.01 | locus YBR279W, strain paf1, hits give low values 0.987 | locus YCL016C, strain dcc1, hits give low values 0.966 | locus YCL029C, strain bik1, hits give low values 0.997 | locus YCL061C, strain MRC1, hits give low values 0.985 | locus YCL069W, strain vba3, hits give low values 1 | locus YCR088W, strain abp1, hits give low values 0.989 | locus YDL005C, strain med2, hits give low values 0.999 | locus YDL035C, strain GPR1, hits give low values 0.994 | locus YDL040C, strain nat1, hits give low values 0.99 | locus YDL074C, strain BRE1, hits give low values 0.981 | locus YDL101C, strain DUN1, hits give low values 0.974 | locus YDL134C, strain PPH21, hits give low values 0.992 | locus YDL185W, strain tfp1, hits give low values 0.98 | locus YDL192W, strain arf1, hits give low values 0.994 | locus YDR001C, strain nth1, hits give low values 0.988 | locus YDR069C, strain doa4, hits give low values 0.985 | locus YDR101C, strain arx1, hits give low values 1.01 | locus YDR137W, strain rgp1, hits give low values 0.977 | locus YDR150W, strain NUM1, hits give low values 0.974 | locus YDR159W, strain sac3, hits give low values 0.987 | locus YDR162C, strain NBP2, hits give low values 0.921 | locus YDR195W, strain ref2 1 | locus YDR297W, strain sur2, hits give low values 0.984 | locus YDR318W, strain mcm21, hits give low values 1.03 | locus YDR334W, strain swr1, hits give low values 0.981 | locus YDR335W, strain msn5, hits give low values 0.982 | locus YDR388W, hits give low values 0.999 | locus YDR392W, strain spt3, hits give low values 0.933 | locus YDR502C, strain sam2, hits give low values 0.997 | locus YEL003W, strain gim4, hits give low values 0.997 | locus YEL037C, strain rad23, hits give low values 0.997 | locus YEL061C, strain CIN8 (second series), hits give low values 0.989 | locus YEL061C, strain CIN8, hits give low values 0.985 | locus YER015W, strain faa2, hits give low values 0.975 | locus YER016W, strain bim1, hits give low values 0.949 | locus YER110C, hits give low values 0.942 | locus YER111C, strain swi4, hits give low values 0.971 | locus YER155C, strain BEM2 (second series), hits give low values 1.04 | locus YER155C, strain BEM2, hits give low values 0.986 | locus YER167W, strain BCK2, hits give low values 1.05 | locus YFR010W, strain ubp6, hits give low values 1.01 | locus YGL078C, strain dbp3, hits give low values 0.976 | locus YGL086W, strain mad1, hits give low values 1.03 | locus YGL167C, strain pmr1, hits give low values 0.99 | locus YGL173C, strain kem1, hits give low values 1.01 | locus YGL227W, strain vid30, hits give low values 0.985 | locus YGL240W, strain doc1, hits give low values 0.986 | locus YGL248W, strain PDE1, hits give low values 0.984 | locus YGL253W, strain hxk2, hits give low values 0.975 | locus YGR078C, strain PAC10, hits give low values 0.996 | locus YGR135W, strain pre9, hits give low values 0.993 | locus YGR229C, strain SMI1, hits give low values 1.02 | locus YGR252W, strain gcn5, hits give low values 1.07 | locus YHR013C, strain ard1, hits give low values 0.962 | locus YHR027C, strain rpn1, hits give low values 0.984 | locus YHR030C, strain SLT2, hits give low values 0.999 and 0.994 | locus YHR079C, strain IRE1 (second series), hits give low values 1 | locus YHR079C, strain IRE1, hits give low values 0.969 | locus YHR094C, strain hxt1, hits give low values 0.993 | locus YHR129C, strain ARP1, hits give low values 1 | locus YHR142W, strain chs7, hits give low values 0.971 | locus YHR200W, strain rpn10, hits give low values 1 | locus YIL066C, strain RNR3, hits give low values 0.989 | locus YIL073C, strain SPO22, hits give low values 1.1 | locus YIL125W, strain kgd1, hits give low values 0.989 | locus YIR030C, strain dcg1, hits give low values 0.991 | locus YJL092W, strain hpr5, hits give low values 0.987 | locus YJL095W, strain BCK1 (second series), hits give low values 0.984 | locus YJL095W, strain BCK1, hits give low values 1.01 and 0.978 | locus YJL115W, strain asf1, hits give low values 0.97 | locus YJL129C, strain trk1, hits give low values 0.925 | locus YJL134W, strain LCB3, hits give low values 0.987 | locus YJL154C, strain vps35, hits give low values 0.985 | locus YJL164C, strain tpk1, hits give low values 0.987 | locus YJL166W, strain qcr8, hits give low values 1 | locus YJL168C, strain set2, hits give low values 0.995 | locus YJL187C, strain SWE1 (second series), hits give low values 0.966 | locus YJL187C, strain SWE1, hits give low values 0.997 | locus YJR043C, strain POL32, hits give low values 1.04 | locus YJR066W, strain TOR1, hits give low values 0.98
